Results taken from PubChem BioAssay (NCATS).
Unmarked numbers belong to inactive results. Records with an inconclusive call do not appear. Entries that show only a call come without a potency. Calls of active or inactive are those of the source. The call rests on the fitted dose curve; in most records, active means well fitted curve in the direction sought with a large enough effect; inconclusive means small, poorly fitted or top-dose-only effect, or another doubt; inactive means no such curve, though single readings can be large; an effect the other way counts as inactive or inconclusive.

How the values were obtained:
[1] = qHTS to identify inhibitors of the type 1 interferon - major histocompatibility complex class I in skeletal muscle: primary screen against the NCATS LOPAC collection (AID 1347405);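 further: lytic HiBiT luminescence reporting HLA-B protein level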
Method in brief: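 After 24 h at 37 C with compounds (7-point, 1:4.3 dilutions, 46 uM top final) plus 4 ng/ml IFN-beta, luminescence from lytic HiBiT detection was measured. HLA-B*08:01 in C25cl48 myoblasts carried an endogenous C-terminal HiBiT tag; medium lacked dexamethasone.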

[2] = qHTS to identify inhibitors of the type 1 interferon - major histocompatibility complex class I in skeletal muscle: primary screen against the NCATS Pharmaceutical Collection (AID 1347407);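 further: luminescence of HiBiT knocked into endogenous HLA-B as interferon-induced MHC class I level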
Method in brief: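 A qHTS format is used: 8-point, 1:5 compound series with 46 uM top final concentration, applied alongside 4 ng/ml IFN-beta to HLA-B*08:01-HiBiT knock-in myoblasts. Luminescence is measured after 24 h treatment.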

[3] = qHTS for inhibitors of adenylyl cyclases using a fission yeast platform: a pilot screen against the NCATS LOPAC library (AID 1347410)
Method in brief: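 Inhibition of GNAS-stimulated AC9 activity in S. pombe was inferred from derepression of a PKA-repressed fbp1-GFP reporter, measured as cytometric fluorescence after 18 h at 30C with compounds at up to 57 µM.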

[4] = qHTS to identify inhibitors of the type 1 interferon - major histocompatibility complex class I in skeletal muscle: primary screen against the NCATS Mechanism Interrogation Plate v5.0 (MIPE) Libary (AID 1347411); further: nearly all actives have a fitted effect of over 65% in size
Method in brief: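 Luminescence from CRISPR HiBit-tagged endogenous HLA-B in human myoblasts reported MHC class I level after 24 h of IFN-beta (4 ng/ml) plus compound. Compounds ran as 11-point 1:3 series, top 46 uM final.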

[5] = target: Protein phosphatase 1D (Homo sapiens) (UniProt O15297); assay: RapidFire Mass Spectrometry qHTS Assay for Modulators of WT P53-Induced Phosphatase 1 (WIP1) (AID 1347424); further: series mostly up to about 63 µM
Method in brief: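 RapidFire MS readout of dephosphorylated VEPPL-S-QETFS product, with 1 uM isotope-labelled peptide standard. Reaction: 10 nM WIP1, 2 uM phosphopeptide substrate, 5 min, room temperature, after 1 h compound preincubation; stopped with 0.5% formic acid.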

[6] = target: Protein phosphatase 1D (Homo sapiens) (UniProt O15297); assay: Rhodamine-PBP qHTS Assay for Modulators of WT P53-Induced Phosphatase 1 (WIP1) (AID 1347425)
Method in brief: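 The read-out is the change in Rhodamine-PBP fluorescence (f1 - f0, ex 525/em 598 nm) as Pi is released, read each minute for 11 min. Final reaction: 5 nM WIP1, 10 uM phosphopeptide VEPPL-pS-QETFS, 10 uM Rh-PBP, 50 mM Tris-HCl pH 7.5, 30 mM MgCl2. Compound was preincubated with enzyme for 1 hour at room temperature.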

[7] = Validation qHTS assay for inhibitors of Activation Induced Cytidine Deaminase (AID): UDG Counterscreen signal (AID 1347427)
Method in brief: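 Fluorescence at 560 nm excitation, 665 nm emission reports UDG signal after 250 mM NaOH (2x) addition and 30 min. Enzymes (AID 1 uM, UDG 2 U/mL, at 4/3x) preincubated 10 min with compound, then 4 h with 4x 250 nM DJC20/DJC23 substrate at room temperature.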

[8] = target: Single-stranded DNA cytosine deaminase (Homo sapiens) (UniProt Q9GZX7); assay: Validation qHTS assay for inhibitors of Activation Induced Cytidine Deaminase (AID): AID signal (AID 1347429)
Method in brief: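 Compounds (final up to 114 uM) preincubated with AID plus UDG; 250 nM DJC20/DJC23 substrate mix (4x stock) added, 4 hr at room temperature, then NaOH, 30 min. Read 1 fluorescence at 540 nm excitation, 590 nm emission.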

[9] = Primary qHTS for inhibitors of La Crosse Virus (LACV) - induced cell death in SH-SY5Y cells (AID 1508616);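 further: top concentration of the series differs between compounds; higher means more rescue of cells from virus-induced death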
Method in brief: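 Rescue of virus-induced death was read as ATPLite luminescence after 6 days at 37C, scaled between DMSO wells with LACV and without virus. Cells were SH-SY5Y, 6000/well, infected at 0.01 MOI after compound addition.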

[10] = Tertiary RLuc qRT-PCR qHTS assay for Zika virus inhibitors (AID 1347169); further: nearly all actives have a fitted effect of over 55% in size; further: potency means the concentration at half of the fitted maximal effect; on activity change, negative = inhibition: top concentration of the series differs between compounds
Method in brief: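 Inhibition of ZIKV-RLuc replication in Vero cells, read as Renilla luminescence 1-1.5 hrs after live-cell substrate addition, following 48-72 hrs infection at MOI 1-2 in presence of compound.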

Protein phosphatase 1D (Homo sapiens), sequence (O15297 whole entry, looked up): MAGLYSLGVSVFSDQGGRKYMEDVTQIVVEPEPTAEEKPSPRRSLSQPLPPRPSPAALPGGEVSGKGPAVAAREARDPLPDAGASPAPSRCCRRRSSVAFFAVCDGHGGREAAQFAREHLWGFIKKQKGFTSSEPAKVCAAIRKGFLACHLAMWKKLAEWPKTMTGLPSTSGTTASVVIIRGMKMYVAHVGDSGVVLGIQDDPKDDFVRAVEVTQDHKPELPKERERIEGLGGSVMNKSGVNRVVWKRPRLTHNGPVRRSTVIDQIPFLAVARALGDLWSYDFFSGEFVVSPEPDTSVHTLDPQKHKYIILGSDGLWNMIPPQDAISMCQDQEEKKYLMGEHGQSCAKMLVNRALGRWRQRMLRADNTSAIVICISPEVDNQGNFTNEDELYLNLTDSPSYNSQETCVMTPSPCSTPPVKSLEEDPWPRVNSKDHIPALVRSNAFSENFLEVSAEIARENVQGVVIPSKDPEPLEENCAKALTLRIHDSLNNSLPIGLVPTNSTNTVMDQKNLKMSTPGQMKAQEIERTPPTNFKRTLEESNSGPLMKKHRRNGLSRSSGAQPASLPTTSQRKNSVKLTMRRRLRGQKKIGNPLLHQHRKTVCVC
Single-stranded DNA cytosine deaminase (Homo sapiens), sequence (Q9GZX7 whole entry, looked up): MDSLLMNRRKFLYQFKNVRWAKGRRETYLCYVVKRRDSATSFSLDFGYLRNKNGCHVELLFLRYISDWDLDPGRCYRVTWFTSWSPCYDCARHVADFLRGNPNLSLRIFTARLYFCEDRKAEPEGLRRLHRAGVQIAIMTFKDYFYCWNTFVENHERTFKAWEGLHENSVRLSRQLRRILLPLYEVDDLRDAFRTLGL

Compound | Potency [1] | outcome [2] | outcome [3] | Potency [4] | Potency [5] | outcome [6] | outcome [7] | Potency [8] | outcome [9] | Potency [10] | activity change, negative = inhibition [4]
NC(=O)c1cnccn1 | inactive | inactive | inactive | inactive | inactive | inactive | inactive | inactive | inactive |  | 
O=c1[nH]cnc2[nH]ncc12 | inactive | inactive | inactive | inactive | inactive | inactive | inactive | inactive | inactive |  | 
OC(CCN1CCCCC1)(c1ccccc1)C1CC2C=CC1C2 (stereo not given) | inactive | inactive | inactive | inactive | inactive | inactive | inactive | inactive | inactive |  | 
CCCCNc1cc(C(=O)O)cc(S(N)(=O)=O)c1Oc1ccccc1 | inactive | inactive | inactive | inactive | inactive | inactive | inactive | inactive | inactive | inactive | 
O=C1CCC(N2C(=O)c3ccccc3C2=O)C(=O)N1 (stereo not given) | inactive | inactive | inactive |  | inactive | inactive | inactive | inactive | inactive |  | 
CNC[C@H](O)c1cccc(O)c1 | inactive | inactive | inactive |  | inactive | inactive | inactive | inactive | inactive |  | 
CCN(CC)CCCC(C)Nc1ccnc2cc(Cl)ccc12 (stereo not given) | inactive | inactive |  |  | inactive |  | inactive | inactive | inactive | inactive | 34% [at 8.44 µM]
Cn1cnc([N+](=O)[O-])c1Sc1ncnc2nc[nH]c12 | inactive | inactive | inactive |  | inactive | inactive | inactive | inactive | inactive | 26.9 µM (active) | 
COc1cc2c(cc1OC)CN(CCc1ccc(NC(=O)c3cccc4c(=O)c5cccc(OC)c5[nH]c34)cc1)CC2 |  |  |  | inactive |  |  |  |  |  | inactive | 
CCn1cc(C(=O)O)c(=O)c2cc(F)c(N3CCNC(C)C3)c(F)c21 (stereo not given) | inactive | inactive | inactive |  | inactive | inactive | inactive | inactive | inactive | inactive | 
N=c1nc(N2CCCCC2)cc(N)n1O | inactive | inactive | inactive |  | inactive | inactive | inactive | inactive | inactive |  | 
Cc1[nH]c(=O)c(C#N)cc1-c1ccc2nccn2c1 | inactive | inactive | inactive | inactive | inactive | inactive | inactive | inactive | inactive | inactive | 
Cc1cn[nH]c1 | inactive | inactive | inactive | inactive | inactive | inactive | inactive | inactive | inactive |  | 
Cc1[nH]c(=O)c(C#N)cc1-c1ccncc1 | inactive | inactive | inactive | inactive | inactive | inactive | inactive | inactive | inactive | inactive | 
Oc1ccc(C2CNCCc3c2cc(O)c(O)c3Cl)cc1 (stereo not given) | inactive | inactive | inactive | inactive | inactive | inactive | inactive | inactive | inactive |  | 
c1ccc([C@H]2CN3CCSC3=N2)cc1 | inactive | inactive | inactive | inactive | inactive | inactive | inactive | inactive | inactive |  | 
Nc1ccc(S(=O)(=O)Nc2ccnn2-c2ccccc2)cc1 | inactive | inactive | inactive |  | inactive | inactive | inactive | inactive | inactive |  | 
O=c1n(CCCN2CCN(c3cccc(Cl)c3)CC2)nc2ccccn12 | inactive | inactive | inactive |  | inactive | inactive | inactive | inactive | inactive |  | 
Cc1cc(SCc2sc(-c3ccc(C(F)(F)F)cc3)nc2C)ccc1OCC(=O)O |  |  |  |  |  |  |  |  |  | 14.7 µM (active) | 
NC(N)=NC(=O)c1nc(Cl)c(N)nc1N | inactive | inactive | inactive | inactive | inactive | inactive | inactive | inactive | inactive |  | 
Clc1cccc(Cl)c1NC1=NCCN1 | inactive | inactive | inactive |  | inactive | inactive | inactive | inactive | inactive |  | 
O=NN(CCCl)C(=O)NCCCl | inactive | inactive | inactive | inactive | inactive | inactive | inactive | inactive | inactive |  | 
CC(C)(C)NCC(O)c1ccc(O)c(CO)c1 (stereo not given) | inactive | inactive | inactive |  | inactive | inactive | inactive | inactive | inactive |  | 
CC(C)NCC(O)COc1ccc(COCCOC(C)C)cc1 (stereo not given) | inactive | inactive | inactive |  | inactive | inactive | inactive | inactive | inactive |  | 
CCCC(CCC)C(=O)O | inactive | inactive | inactive |  | inactive | inactive | inactive | inactive | inactive |  | 
C[C@]12CCC(=O)C=C1CC[C@@H]1[C@@H]2[C@@H](O)C[C@@]2(C)[C@H]1CC[C@]2(O)C(=O)CO | inactive | inactive | inactive | inactive | inactive | inactive |  |  | inactive |  | 
